Consider 37 compounds from PubChem BioAssay (EPA / NIEHS).

Each structure is given as a SMILES string. Where a structure was tested more than once in an assay, its records may differ in their call. The source made the active and inactive calls. How the source made its calls: active means hit-call score of the fitted dose curve at least 0.9, where 1 is the maximum; inactive means score below 0.9.

For orientation: AC50 means the concentration at which the activity in the assay is half-maximal.

The test in a line: ATG_EGR_CIS: Attagene CIS-FACTORIAL HepG2 Assay for human Early Growth Response 1 (EGR1) (AID 2282938). The note with it: HepG2 Attagene CIS-FACTORIAL EGR reporter mRNA; actives raise or lower the signal. How it is done:
ATG_CIS is a cell-based, multiplexed-readout assay that uses HepG2, a human liver cell line, with measurements taken at 24 hours after chemical dosing in a 24-well plate.ATG_EGR_CIS is one of 52 assay component(s) measured or calculated from the ATG_CIS assay. It is designed to make measurements of mRNA induction, a form of inducible reporter, as detected with fluorescence intensity signals by Reverse transcription polymerase chain reaction (RT-PCR) and Capillary electrophoresis technology.Data from the assay component ATG_EGR_CIS was analyzed into 1 assay endpoint. This assay endpoint, ATG_EGR_CIS, was analyzed with bidirectional fitting relative to DMSO as the negative control and baseline of activity. Using a type of inducible reporter, measures of mRNA for gain or loss-of-signal activity can be used to understand the reporter gene at the transcription factor-level as they relate to the gene EGR1. Furthermore, this assay endpoint can be referred to as a primary readout, because this assay has produced multiple assay endpoints where this one serves a reporter gene function. To generalize the intended target to other relatable targets, this assay endpoint is annotated to the dna binding intended target family, where the subfamily is zinc finger.
Human liver HepG2 cells are transiently transfected with multiple reporter transcription units (MRTUs) in 6-well plates using FuGene 6 reagent (Roche; 3 ml FuGene/1 mg DNA). The MRTU constructs are regulated by a cis-regulating element (promoter). […] A major difference between the CIS and TRANS system is that in CIS activities of endogenous TFs are measured, whereas the TRANS assay evaluates changes in activities of exogenous, chimeric NR-Gal4 proteins. […] At the end of 24 hour incubation, total RNA was isolated using TriZol reagent (Invitrogen). The isolated RNA is then reverse-transcribed using oligo(dT) primer and Mo-MLV reverse transcriptase (Invitrogen) with DNAse I (Ambion) treatment for 30 min. The one-tenth of the produced cDNA was amplified by PCR using Taq DNA polymerase (Invitrogen) and two reporter sequence-specific primers. The PCR products were fluorescently labeled by primer extension with 6-arboxyfluorescein (6-FAM) 5'-labeled reporter sequence-specific primer (2 min at 95 C, 20 s at 68 C and 10 min at 72 C) and these products were digested with 5U of HpaI (New England Biolabs) for 2h at 37 C. The fragments were purified using Qiaquick PCR columns (Qiagen), analyzed on an ABI 3130xL genetic analyzer (Applied Biosystems) with peak positions identified by using a set of X-rhodamine (ROX)-labeled MapMarker1000 molecular weight standards (BioVentures). The raw capillary electrophoresis data was processed using Attagraph software (Attagene).
Turning to `CCC(=O)O`, the call was inactive. On to `CCCCCC(C)OC(=O)COc1ccc(Cl)c2cccnc12` (stereo not given), for which the call was inactive. The same measure, in the same setting: the entry for `CCCC=O` is “inactive”. On to `CC(C)(C)c1ccc(O)c(O)c1`, for which the compound was classed as inactive and the AC50 was 48.7 µM (active) [middle of 4 runs]. Consider `CCOCCOCC`, for which the outcome was inactive.

Consider `NC(=NCCCCCCN=C(N)/N=C(\N)Nc1ccc(Cl)cc1)/N=C(\N)Nc1ccc(Cl)cc1`, for which the AC50 was 5.68 µM (active) and the compound was classed as inactive. In the case of `CC1CCC(CO)CC1` (stereo not given), the result was inactive. On the same count and under the same terms, the value for `CCOC=O` was “inactive”; that for `COc1cccc(O)c1` was “inactive”. With `CCc1cccc(CC)c1NC(=O)C(=O)O`, the outcome was inactive.

Take `CCCCCCCCCCCC[N+](C)(C)Cc1ccccc1`: the AC50 was 17.3 µM (active) and the result was inactive. `O=C1C=CC(=O)N1c1cccc(N2C(=O)C=CC2=O)c1`: the call was inactive. As to `Cc1ccc2ccc3ccc(C)cc3c2c1`, the call was inactive. With `CCCCN(C)C`, the call was inactive. On to `CCCCc1ccc2ccccc2c1S(=O)(=O)O`, for which the outcome was inactive. Regarding `Cc1cc(Cc2cc(C)cc(C(C)(C)C)c2O)c(O)c(C(C)(C)C)c1`, the AC50 is 100 µM (active).

Turning to `CC(C)(C)C1CCCCC1O` (stereo not given), the result was inactive. Still for that read-out and setting: the value for `C[C@]12CC[C@@H]3c4ccc(O)cc4CC[C@H]3[C@@H]1C[C@@H](O)[C@@H]2O` was “inactive”. In the case of `CC1COCc2cc3c(cc21)C(C)(C)C(C)C3(C)C` (stereo not given), the AC50 was 152 µM (active). `c1cnc2c(c1)ccc1cccnc12`: the call was inactive.

`Cc1ccc(S(=O)(=O)O)cc1`: the compound was classed as inactive. The same measure, in the same setting: the entry for `Cc1cccc2c1ccc1ccccc12` is “inactive”. In the case of `O=C(O)CN(CCCN(CC(=O)O)CC(=O)O)CC(=O)O`, the AC50 is 6.32 µM (active).

Turning to `O=C(F)C(F)(F)C(F)(F)C(F)(F)C(F)F`, the result was inactive. Same read-out and setting: the value for `NS(=O)(=O)O` was “inactive”.

With `OCC(CO)(CBr)CBr`, the compound was classed as inactive. Same read-out and setting: the entry for `CC(C)C=O` is “inactive”. `Cn1sccc1=O`: the AC50 is 165 µM (active). As for `Oc1c(Cl)ccc(Cl)c1Cl`, the outcome was inactive. `CCOC(C)=O`: the compound was called inactive. With `CCCCCCOC(=O)c1ccc(O)cc1`, the AC50 was 52.2 µM (active).

As for `CC=O`, the result was inactive. The same measure, in the same setting: the entry for `O=C(C=C(O)C(F)(F)F)C(F)(F)F` is “inactive”; for `COCC1CCC(CO)CC1` (stereo not given) it is “inactive”. Same read-out and setting: the value for `O=C(NCc1ncc(C(F)(F)F)cc1Cl)c1c(Cl)cccc1Cl` was “inactive”; that for `FC1(F)C=CC(F)(F)C1(F)F` was “inactive”. Same read-out and setting: the entry for `CCN(CCC#N)c1ccccc1` is “inactive”.
